Reference: PubChem BioAssay
Calls of active or inactive are those of the source.

Experiments:
[1] = test system: PRMT1 (protein arginine N-methyltransferase 1); assay: PRMT1 binders on small-molecule microarrays, primary screen, biochemical, small-molecule microarray, 635 nm fluorescence (AID 1088); details: small-molecule microarray binding, higher = more signal;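 note: binding of Prmt1 protein to compounds spotted on small-molecule microarray slides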
[2] = yeast growth modulation, basal conditions, primary screen, YJM789 clinical isolate, OD600, 24 h (AID 1089);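 note: growth of clinical yeast isolate S. cerevisiae YJM 789 seeded 1000 cells per well; test concentration not given here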; details: S. cerevisiae YJM789 growth, higher = more signal, called active from +8 up or from −8 down
[3] = fission yeast growth modulation, primary screen, strain 972, OD600, 24 h, no modulator (AID 1090);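 note: basal condition with compound alone and no growth modifier present; test concentration not given here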; details: S. pombe 972 growth, higher = more signal, called active from +8 up or from −8 down
[4] = S. cerevisiae growth modulation with rapamycin, primary screen, strain BY4716, OD600, 96 h (AID 1091); details: higher = more signal, called active from +8 up or from −8 down; note: test concentration not given here
[5] = target: Torsin-1A-interacting protein 2 (Homo sapiens) (UniProt Q8NFQ8); assay: LULL1 binders on small-molecule microarray, primary screen, cell lysate, human LULL1 lysate, 635/667 nm fluorescence (AID 1092); details: hLULL1 lysate binding, 635 nm fluorescence, higher = more signal;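 note: probe is lysate of COS7 cells overexpressing human LULL1; score merges per-feature 667 nm fluorescence with signal-to-noise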
Sequence of Torsin-1A-interacting protein 2 (Homo sapiens) (Q8NFQ8 whole entry, looked up): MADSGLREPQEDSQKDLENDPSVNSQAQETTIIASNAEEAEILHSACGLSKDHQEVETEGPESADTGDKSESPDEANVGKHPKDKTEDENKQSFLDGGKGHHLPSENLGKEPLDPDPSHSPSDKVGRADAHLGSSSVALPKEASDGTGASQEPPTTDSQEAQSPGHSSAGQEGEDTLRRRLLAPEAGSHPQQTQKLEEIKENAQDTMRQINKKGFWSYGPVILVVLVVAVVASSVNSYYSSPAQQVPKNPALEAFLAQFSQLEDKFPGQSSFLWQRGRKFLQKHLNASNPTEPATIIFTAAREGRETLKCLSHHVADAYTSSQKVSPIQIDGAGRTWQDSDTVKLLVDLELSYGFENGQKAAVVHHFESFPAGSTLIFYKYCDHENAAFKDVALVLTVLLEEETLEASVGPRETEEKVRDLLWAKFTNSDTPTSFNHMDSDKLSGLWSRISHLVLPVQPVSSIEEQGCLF

[6] = E. coli growth modulation, two-sided OD650, primary screen, E. coli filamentation project, strain DRC41, 24 h (AID 1093); details: OD650, 24 h, higher = more signal, called active from +8 up or from −8 down;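 note: MC1000 strain lacking acrAB efflux and sulA so SOS filamentation is blocked; test concentration not given here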
[7] = small-molecule microarray binders of probe aLefty2, primary screen, biochemical, biotinylated probe, 635/667 nm fluorescence (AID 1094); details: higher = more signal;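 note: score merges spot fluorescence near 667 nm with spot signal-to-noise ratio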
[8] = test system: Noggin (protein binding on small-molecule microarray); assay: Noggin binders on small-molecule microarray, primary screen, biochemical, 635/667 nm fluorescence (AID 1095); details: 635 nm fluorescence, higher = more signal;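 note: score merges 667 nm feature fluorescence with signal to noise over triplicate slides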
[9] = target: Neurogenic locus notch homolog protein 3 (Homo sapiens) (UniProt Q9UM47); assay: NOTCH3 binders on small-molecule microarray, primary screen, biochemical, 635/667 nm fluorescence (AID 1096); details: NOTCH3 binding, 635 nm fluorescence, higher = more signal
Sequence of Neurogenic locus notch homolog protein 3 (Homo sapiens) (Q9UM47 whole entry, looked up): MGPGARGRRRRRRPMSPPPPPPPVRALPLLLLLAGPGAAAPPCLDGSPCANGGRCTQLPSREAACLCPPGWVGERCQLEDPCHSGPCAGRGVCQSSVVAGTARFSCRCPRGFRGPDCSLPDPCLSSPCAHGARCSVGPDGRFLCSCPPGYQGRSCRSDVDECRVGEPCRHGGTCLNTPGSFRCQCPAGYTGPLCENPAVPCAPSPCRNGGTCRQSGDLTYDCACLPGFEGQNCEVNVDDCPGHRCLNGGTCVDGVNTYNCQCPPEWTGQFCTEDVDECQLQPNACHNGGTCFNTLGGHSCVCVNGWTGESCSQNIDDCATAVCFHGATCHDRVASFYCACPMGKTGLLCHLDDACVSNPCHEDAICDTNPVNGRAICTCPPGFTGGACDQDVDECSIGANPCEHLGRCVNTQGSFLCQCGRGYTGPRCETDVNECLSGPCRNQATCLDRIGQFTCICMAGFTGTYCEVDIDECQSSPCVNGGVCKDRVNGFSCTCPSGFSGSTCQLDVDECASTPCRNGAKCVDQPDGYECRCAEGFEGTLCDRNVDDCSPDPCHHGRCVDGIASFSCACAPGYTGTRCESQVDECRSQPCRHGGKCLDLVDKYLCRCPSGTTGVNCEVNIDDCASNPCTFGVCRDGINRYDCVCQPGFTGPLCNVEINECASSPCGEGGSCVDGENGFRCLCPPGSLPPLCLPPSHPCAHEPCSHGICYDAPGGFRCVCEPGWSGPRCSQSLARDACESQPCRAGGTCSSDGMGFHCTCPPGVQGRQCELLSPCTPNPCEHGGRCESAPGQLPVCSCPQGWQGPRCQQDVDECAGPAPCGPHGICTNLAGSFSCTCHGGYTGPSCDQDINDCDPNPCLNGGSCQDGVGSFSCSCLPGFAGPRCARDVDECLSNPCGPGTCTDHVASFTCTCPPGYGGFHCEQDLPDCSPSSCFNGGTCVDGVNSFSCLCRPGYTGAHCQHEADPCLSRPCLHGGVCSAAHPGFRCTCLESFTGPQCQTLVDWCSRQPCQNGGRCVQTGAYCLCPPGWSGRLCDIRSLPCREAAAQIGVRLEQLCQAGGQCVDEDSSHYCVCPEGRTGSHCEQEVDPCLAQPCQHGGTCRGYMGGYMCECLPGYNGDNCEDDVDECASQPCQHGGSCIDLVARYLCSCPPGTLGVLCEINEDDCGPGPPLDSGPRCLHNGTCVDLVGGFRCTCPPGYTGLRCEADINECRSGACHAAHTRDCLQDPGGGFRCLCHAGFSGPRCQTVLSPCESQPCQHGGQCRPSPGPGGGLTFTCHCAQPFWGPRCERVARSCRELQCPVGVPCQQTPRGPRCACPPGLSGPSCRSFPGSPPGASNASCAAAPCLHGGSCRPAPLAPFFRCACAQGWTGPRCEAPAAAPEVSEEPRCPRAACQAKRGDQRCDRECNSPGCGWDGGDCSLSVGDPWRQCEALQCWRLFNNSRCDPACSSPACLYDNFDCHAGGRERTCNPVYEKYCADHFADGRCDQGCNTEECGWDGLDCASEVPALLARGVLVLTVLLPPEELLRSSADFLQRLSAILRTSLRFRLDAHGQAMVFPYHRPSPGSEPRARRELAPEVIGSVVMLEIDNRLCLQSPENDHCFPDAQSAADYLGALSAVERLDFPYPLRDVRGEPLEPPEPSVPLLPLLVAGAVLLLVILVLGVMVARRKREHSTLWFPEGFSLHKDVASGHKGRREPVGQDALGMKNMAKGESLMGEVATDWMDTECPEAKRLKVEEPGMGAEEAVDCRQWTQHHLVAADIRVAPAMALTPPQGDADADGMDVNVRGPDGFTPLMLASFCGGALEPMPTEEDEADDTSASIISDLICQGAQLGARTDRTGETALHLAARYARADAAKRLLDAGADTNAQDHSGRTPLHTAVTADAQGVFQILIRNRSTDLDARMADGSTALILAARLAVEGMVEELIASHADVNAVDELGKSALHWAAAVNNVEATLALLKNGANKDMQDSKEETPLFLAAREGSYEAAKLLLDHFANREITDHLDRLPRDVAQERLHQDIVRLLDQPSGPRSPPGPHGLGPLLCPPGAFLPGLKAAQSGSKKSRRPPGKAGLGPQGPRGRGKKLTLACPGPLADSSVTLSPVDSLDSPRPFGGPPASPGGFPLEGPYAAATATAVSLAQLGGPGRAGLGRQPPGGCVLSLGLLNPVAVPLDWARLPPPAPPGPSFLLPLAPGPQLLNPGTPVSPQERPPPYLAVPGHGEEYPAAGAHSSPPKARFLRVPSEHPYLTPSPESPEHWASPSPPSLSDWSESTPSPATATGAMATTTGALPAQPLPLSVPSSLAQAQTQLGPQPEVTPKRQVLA

[10] = small-molecule microarray binders of probe aEGFR, primary screen, biochemical, biotinylated probe, 635/667 nm fluorescence (AID 1097); details: higher = more signal;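 note: probe is a biotinylated anti-EGFR antibody binding compounds printed on slides; score combines fluorescence near 667 nm and signal to noise of each spot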
[11] = test system: Plasmodium falciparum Sir2 (PF13_0152, Sir2A); assay: pfSir2 binders on small-molecule microarrays, primary screen, biochemical, small-molecule microarray, 635 nm fluorescence (AID 1098); details: small-molecule microarray binding, fluorescence 635 nm; higher = more signal;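 note: score merges spot fluorescence intensity with its signal-to-noise ratio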
[12] = small-molecule microarray binders of probe aDKK1, primary screen, biochemical, biotinylated probe, 635/667 nm fluorescence (AID 1099); details: higher = more signal;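 note: score merges 667nm spot fluorescence with signal to noise across triplicate slides; reference of the scale not given here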
[13] = small-molecule microarray binders of probe aCHRDL2, primary screen, biochemical, biotinylated probe, 635/667 nm fluorescence (AID 1100); details: higher = more signal
[14] = splicing luciferase reporter signal modulators, primary screen, spliceosome inhibition project, cell-based, HEK293, splice +/- reporter (AID 1101); details: luminescence, 24 h, higher = more signal, called active from +8 up or from −8 down;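 note: HEK293 cells carrying a splicing-competent luciferase reporter gene; test concentration not given here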
[15] = target: Fibroblast growth factor 10 (Homo sapiens) (UniProt O15520); assay: FGF10 binders on small-molecule microarrays, primary screen, biochemical, small-molecule microarray, 635 nm fluorescence (AID 1102); details: FGF10 binding, fluorescence 635 nm, higher = more signal
Sequence of Fibroblast growth factor 10 (Homo sapiens) (O15520 whole entry, looked up): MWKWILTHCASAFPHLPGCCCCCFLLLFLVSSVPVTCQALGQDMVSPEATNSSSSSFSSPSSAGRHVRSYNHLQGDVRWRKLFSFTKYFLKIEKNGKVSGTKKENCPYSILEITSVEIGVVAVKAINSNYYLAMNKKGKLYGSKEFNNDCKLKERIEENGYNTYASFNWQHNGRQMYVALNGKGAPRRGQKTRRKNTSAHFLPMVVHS

[16] = test system: glycogen synthase kinase-3 (GSK3A per assay name; protocol says GSK3B); assay: GSK3 binders on small-molecule microarrays, primary screen, biochemical, small-molecule microarray, 635 nm fluorescence, GSK3A (AID 1103); details: small-molecule microarray binding, fluorescence 635 nm; higher = more signal; note: the record names both GSK3A and GSK3B
[17] = target: Epidermal growth factor receptor (Homo sapiens) (UniProt P00533); assay: EGFR binders on small-molecule microarrays, primary screen, biochemical, small-molecule microarray, 635 nm fluorescence (AID 1104); details: EGFR binding, higher = more signal;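 note: score merges 667 nm emission intensity with spot signal to noise over triplicate slides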
Sequence of Epidermal growth factor receptor (Homo sapiens) (P00533 whole entry, looked up): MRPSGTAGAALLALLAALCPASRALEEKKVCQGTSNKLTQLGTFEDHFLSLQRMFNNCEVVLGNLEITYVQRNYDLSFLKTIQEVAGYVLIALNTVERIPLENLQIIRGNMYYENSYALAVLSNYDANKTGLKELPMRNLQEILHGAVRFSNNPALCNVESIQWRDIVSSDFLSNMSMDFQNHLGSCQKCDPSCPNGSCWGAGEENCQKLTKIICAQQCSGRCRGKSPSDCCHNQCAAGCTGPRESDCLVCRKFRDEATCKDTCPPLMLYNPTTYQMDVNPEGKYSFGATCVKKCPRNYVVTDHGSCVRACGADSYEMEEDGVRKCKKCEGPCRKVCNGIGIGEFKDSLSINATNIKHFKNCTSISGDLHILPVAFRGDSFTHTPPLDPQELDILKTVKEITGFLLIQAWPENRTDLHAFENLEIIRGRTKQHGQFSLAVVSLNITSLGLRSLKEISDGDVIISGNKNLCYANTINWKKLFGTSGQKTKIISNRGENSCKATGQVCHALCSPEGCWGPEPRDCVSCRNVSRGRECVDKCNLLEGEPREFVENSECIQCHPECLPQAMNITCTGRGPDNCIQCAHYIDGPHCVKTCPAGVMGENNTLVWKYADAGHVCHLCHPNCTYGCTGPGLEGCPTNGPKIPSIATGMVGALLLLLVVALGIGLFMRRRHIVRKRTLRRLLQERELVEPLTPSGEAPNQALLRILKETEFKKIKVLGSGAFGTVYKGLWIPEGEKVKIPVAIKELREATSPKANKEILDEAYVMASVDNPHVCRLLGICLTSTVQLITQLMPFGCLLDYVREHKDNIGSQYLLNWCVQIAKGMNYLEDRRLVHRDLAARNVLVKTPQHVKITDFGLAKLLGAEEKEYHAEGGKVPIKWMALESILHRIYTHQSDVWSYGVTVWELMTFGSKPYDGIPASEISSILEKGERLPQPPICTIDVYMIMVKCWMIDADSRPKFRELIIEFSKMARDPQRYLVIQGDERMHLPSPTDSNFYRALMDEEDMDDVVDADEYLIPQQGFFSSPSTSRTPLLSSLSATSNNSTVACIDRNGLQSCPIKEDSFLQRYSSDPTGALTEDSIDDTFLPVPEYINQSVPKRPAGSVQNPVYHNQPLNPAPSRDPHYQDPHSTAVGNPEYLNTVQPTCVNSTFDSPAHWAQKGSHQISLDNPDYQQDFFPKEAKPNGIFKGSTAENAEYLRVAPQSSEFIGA

[18] = target: Follistatin-related protein 3 (Homo sapiens) (UniProt O95633); assay: FSTL3 binders on small-molecule microarrays, primary screen, biochemical, small-molecule microarray, 635 nm fluorescence (AID 1105); details: FSTL3 binding, higher = more signal;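 note: score merges emission near 667 nm and signal to noise per printed spot across three slides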
Sequence of Follistatin-related protein 3 (Homo sapiens) (O95633 whole entry, looked up): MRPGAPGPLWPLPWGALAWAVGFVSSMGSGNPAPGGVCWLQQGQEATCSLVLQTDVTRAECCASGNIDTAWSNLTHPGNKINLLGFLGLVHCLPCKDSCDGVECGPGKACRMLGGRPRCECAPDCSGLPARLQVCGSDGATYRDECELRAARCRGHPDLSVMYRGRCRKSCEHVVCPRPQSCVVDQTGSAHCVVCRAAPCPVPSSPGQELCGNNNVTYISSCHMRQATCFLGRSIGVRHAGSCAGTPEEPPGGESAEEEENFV

[19] = target: Dickkopf-related protein 1 (Homo sapiens) (UniProt O94907); assay: DKK1 binders on small-molecule microarrays, primary screen, biochemical, small-molecule microarray, 635 nm fluorescence scan (AID 1106); details: DKK1 binding, higher = more signal;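 note: score merges emission near 667 nm with signal to noise over three replicate slides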
Sequence of Dickkopf-related protein 1 (Homo sapiens) (O94907 whole entry, looked up): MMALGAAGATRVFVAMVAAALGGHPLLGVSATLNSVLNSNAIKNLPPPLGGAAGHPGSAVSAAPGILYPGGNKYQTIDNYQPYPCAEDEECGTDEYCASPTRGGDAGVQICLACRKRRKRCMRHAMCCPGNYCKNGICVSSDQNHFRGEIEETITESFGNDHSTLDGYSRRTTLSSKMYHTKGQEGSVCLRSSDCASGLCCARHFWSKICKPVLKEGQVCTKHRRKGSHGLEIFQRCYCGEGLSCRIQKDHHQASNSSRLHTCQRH

[20] = test system: Inhibin beta A chain (activin A); assay: INHBA (activin A) binders on microarrays, primary screen, biochemical, small-molecule microarray, 635 nm fluorescence scan (AID 1107); details: small-molecule microarray binding, higher = more signal;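 note: mouse activin A protein probed at 4.33 µg/mL on printed slides; score merges bound-protein fluorescence near 667 nm with spot signal-to-noise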

SMILES	composite z-score [1]	z-score [2]	z-score [3]	z-score [4]	composite z-score [5]	z-score [6]	composite z-score [7]	composite z-score [8]	composite z-score [9]	composite z-score [10]	composite z-score [11]	composite z-score [12]	composite z-score [13]	z-score [14]	composite z-score [15]	composite z-score [16]	composite z-score [17]	composite z-score [18]	composite z-score [19]	composite z-score [20]
C=CCC(OC(C)=O)[C@@H]1[C@@H](N(Cc2ccc(-c3cccc(C(F)(F)F)c3)o2)C(=O)c2cccc3ccccc23)c2cc(OCCCO)ccc2N1C(=O)Cc1ccc(OC)cc1 (stereo not given in full)	0.224	0.504 (inactive)	-0.117 (inactive)	-0.296 (inactive)	0.648	0.776 (inactive)	0.0054	0.266	0.263	-0.133	0.727	-0.291	0.107	-0.57 (inactive)	0.0525	-1.13	-0.198	0.495	-0.141	1.08
CC(C)OC(=O)CC(=O)CC(O)c1ccc([N+](=O)[O-])cc1 (stereo not given)	0.65	-0.0857 (inactive)	-0.26 (inactive)	-0.34 (inactive)	1.27	-0.215 (inactive)	0.0416	-0.0624	0.422	-0.213	0.541	0.749	1.14	0.162 (inactive)	0.314	0.132	-0.41	0.198	-0.953	0.527
COc1ccc(C(O)C2C=CC3C(=O)N(c4ccccc4)C(=O)C3N2Nc2ccc(C(C)C)cc2)c2ccccc12 (stereo not given)	1.56	0.254 (inactive)	0.227 (inactive)	-0.519 (inactive)	3.61	-1.08 (inactive)	0.204	0.0754	1.07	-0.0019	1.6	0.661	0.942	0.48 (inactive)	0.839	1.29	0.0751	1.04	-0.0879	0.87
COC(=O)[C@@]1(Cc2ccccc2CN=[N+]=[N-])N=C(c2ccc(OCCCO)cc2)O[C@H]1c1ccccc1	1.45	0.682 (inactive)	-2.11 (inactive)	35.9 (active)	1.94	0.77 (inactive)	0.547	0.151	0.107	0.0209	1.13	0.789	0.966	0.31 (inactive)	-0.438	-0.0487	-0.0819	-0.153	-0.459	1.13
COCC(=C=CC[C@@H](O)c1ccc(OCCO)cc1)CCO	0.271	0.177 (inactive)	0.0708 (inactive)	-0.18 (inactive)	1.73	0.802 (inactive)	-0.132	0.913	0.622	-0.125	1.67	-0.0695	-0.113	1.12 (inactive)	1.27	-0.155	-0.265	0.409	0.299	0.892
